Several values for one entry are separate records, joined by “and”; a condition that tells them apart may be missing. Identical values can stand only once. The campaign covered roughly 5,500 compounds. About 2,000 (36%) were called active. Inconclusive results (about 18%) are left out. No stated cut-off is given here; in the data, active means normalized growth mostly below about 0.91 (no sharp cut-off); inconclusive means no clear call, values can overlap the other calls; inactive means mostly above about 0.92. The list shows a part of the results.
Test: chemical genetic growth profiling, strain panel (AID 1159580);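 further: tested at 20 µM; growth read once vehicle control cultures reached saturation at 30 °C; 1 = growth at the plate median or of vehicle wells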
Conditions: S. cerevisiae deletion strains, growth OD

Measured: normalized growth

O=c1ccc2cc(O)c(O)cc2o1
inactive: locus YAL013W, strain DEP1, stronger effect = lower value 1.01 | locus YAL021C, strain ccr4, stronger effect = lower value 1.01 | locus YAL026C, strain drs2, stronger effect = lower value 0.992 | locus YAL030W, strain snc1, stronger effect = lower value 1.03 | locus YBL061C, strain skt5, stronger effect = lower value 1 | locus YBR009C, strain hhf1, stronger effect = lower value 1.03 | locus YBR021W, strain FUR4, stronger effect = lower value 0.974 | locus YBR023C, strain chs3, stronger effect = lower value 1 | locus YBR171W, strain sec66, stronger effect = lower value 1 | locus YBR229C, strain ROT2, stronger effect = lower value 1.01 | locus YBR231C, strain swc5, stronger effect = lower value 0.966 | locus YBR279W, strain paf1, stronger effect = lower value 1.01 | locus YCL011C, strain gbp2, stronger effect = lower value 1.03 | locus YCL016C, strain dcc1, stronger effect = lower value 1 | locus YCL029C, strain bik1, stronger effect = lower value 0.989 | locus YCL061C, strain MRC1, stronger effect = lower value 1 | locus YCL069W, strain vba3, stronger effect = lower value 0.999 | locus YCR088W, strain abp1, stronger effect = lower value 1.01 | locus YDL005C, strain med2, stronger effect = lower value 1.02 | locus YDL035C, strain GPR1, stronger effect = lower value 0.999 | locus YDL040C, strain nat1, stronger effect = lower value 1.02 | locus YDL074C, strain BRE1, stronger effect = lower value 1 | locus YDL101C, strain DUN1, stronger effect = lower value 1.01 | locus YDL185W, strain tfp1, stronger effect = lower value 0.987 | locus YDL192W, strain arf1, stronger effect = lower value 0.991 | locus YDR001C, strain nth1, stronger effect = lower value 0.994 | locus YDR069C, strain doa4, stronger effect = lower value 1.03 | locus YDR101C, strain arx1, stronger effect = lower value 0.98 | locus YDR137W, strain rgp1, stronger effect = lower value 0.913 | locus YDR159W, strain sac3, stronger effect = lower value 0.968 | locus YDR162C, strain NBP2, stronger effect = lower value 1.01 | locus YDR195W, strain ref2 1.01 | locus YDR297W, strain sur2, stronger effect = lower value 1.01 | locus YDR318W, strain mcm21, stronger effect = lower value 0.996 | locus YDR334W, strain swr1, stronger effect = lower value 1 | locus YDR335W, strain msn5, stronger effect = lower value 0.99 | locus YDR388W, stronger effect = lower value 0.996 | locus YDR392W, strain spt3, stronger effect = lower value 1.01 | locus YDR502C, strain sam2, stronger effect = lower value 0.997 | locus YEL003W, strain gim4, stronger effect = lower value 1.03 | locus YEL037C, strain rad23, stronger effect = lower value 1 | locus YEL061C, strain CIN8 (second series), stronger effect = lower value 0.997 | locus YEL061C, strain CIN8, stronger effect = lower value 1.01 | locus YER015W, strain faa2, stronger effect = lower value 0.993 | locus YER016W, strain bim1, stronger effect = lower value 0.975 | locus YER110C, stronger effect = lower value 0.991 | locus YER111C, strain swi4, stronger effect = lower value 0.99 | locus YER155C, strain BEM2 (second series), stronger effect = lower value 1.1 | locus YER155C, strain BEM2, stronger effect = lower value 1 | locus YER167W, strain BCK2, stronger effect = lower value 1.01 | locus YFR010W, strain ubp6, stronger effect = lower value 1 | locus YGL078C, strain dbp3, stronger effect = lower value 0.984 | locus YGL086W, strain mad1, stronger effect = lower value 0.987 | locus YGL167C, strain pmr1, stronger effect = lower value 0.998 | locus YGL173C, strain kem1, stronger effect = lower value 0.975 | locus YGL227W, strain vid30, stronger effect = lower value 0.999 | locus YGL240W, strain doc1, stronger effect = lower value 1.05 | locus YGL248W, strain PDE1, stronger effect = lower value 1.01 | locus YGL253W, strain hxk2, stronger effect = lower value 0.984 | locus YGR078C, strain PAC10, stronger effect = lower value 1.01 | locus YGR135W, strain pre9, stronger effect = lower value 0.987 | locus YGR252W, strain gcn5, stronger effect = lower value 0.942 | locus YHR013C, strain ard1, stronger effect = lower value 1.01 | locus YHR027C, strain rpn1, stronger effect = lower value 0.973 | locus YHR030C, strain SLT2, stronger effect = lower value 1.01 and 0.971 | locus YHR079C, strain IRE1 (second series), stronger effect = lower value 0.99 | locus YHR079C, strain IRE1, stronger effect = lower value 0.976 | locus YHR094C, strain hxt1, stronger effect = lower value 0.996 | locus YHR129C, strain ARP1, stronger effect = lower value 1.01 | locus YHR142W, strain chs7, stronger effect = lower value 0.979 | locus YHR200W, strain rpn10, stronger effect = lower value 0.99 | locus YIL066C, strain RNR3, stronger effect = lower value 1.01 | locus YIL073C, strain SPO22, stronger effect = lower value 0.976 | locus YIL125W, strain kgd1, stronger effect = lower value 0.984 | locus YIR030C, strain dcg1, stronger effect = lower value 0.996 | locus YJL092W, strain hpr5, stronger effect = lower value 1.01 | locus YJL095W, strain BCK1 (second series), stronger effect = lower value 1.02 | locus YJL095W, strain BCK1, stronger effect = lower value 1.02 and 0.993 | locus YJL115W, strain asf1, stronger effect = lower value 1.01 | locus YJL129C, strain trk1, stronger effect = lower value 0.973 | locus YJL134W, strain LCB3, stronger effect = lower value 1.02 | locus YJL154C, strain vps35, stronger effect = lower value 1.01 | locus YJL164C, strain tpk1, stronger effect = lower value 1.02 | locus YJL166W, strain qcr8, stronger effect = lower value 1.02 | locus YJL168C, strain set2, stronger effect = lower value 0.985 | locus YJL187C, strain SWE1 (second series), stronger effect = lower value 1.02 | locus YJR043C, strain POL32, stronger effect = lower value 1.02 | locus YJR066W, strain TOR1, stronger effect = lower value 0.978 | locus YKL009W, strain mrt4, stronger effect = lower value 1.01 | locus YKL068W, stronger effect = lower value 1 | locus YKL085W, strain MDH1 (second series), stronger effect = lower value 1 | locus YKL085W, strain MDH1, stronger effect = lower value 1 | locus YKL160W, strain elf1, stronger effect = lower value 0.961 | locus YKL190W, strain CNB1, stronger effect = lower value 1.01 | locus YKR001C, strain vps1, stronger effect = lower value 0.953 | locus YKR026C, strain gcn3, stronger effect = lower value 0.997 | locus YKR091W, strain srl3, stronger effect = lower value 1 | locus YLL001W, strain dnm1, stronger effect = lower value 1.02 | locus YLL026W, stronger effect = lower value 0.999 | locus YLL041C, strain sdh2, stronger effect = lower value 0.995 | locus YLR027C, strain aat2, stronger effect = lower value 1 | locus YLR039C, strain RIC1, stronger effect = lower value 1 | locus YLR058C, strain SHM2, stronger effect = lower value 1.02 | locus YLR102C, strain apc9, stronger effect = lower value 0.987 | locus YLR113W, strain HOG1, stronger effect = lower value 0.957 | locus YLR221C, strain rsa3, stronger effect = lower value 1.02 | locus YLR258W, strain gsy2, stronger effect = lower value 0.994 | locus YLR262C, strain YPT6 (second series), stronger effect = lower value 1.05 | locus YLR262C, strain YPT6, stronger effect = lower value 1.01 | locus YLR268W, strain sec22, stronger effect = lower value 0.972 | locus YLR320W, strain mms22, stronger effect = lower value 1.04 | locus YLR330W, strain CHS5, stronger effect = lower value 1.02 | locus YLR342W, strain FKS1 (second series), stronger effect = lower value 0.965 | locus YLR342W, strain FKS1, stronger effect = lower value 1.02 | locus YLR357W, strain rsc2, stronger effect = lower value 0.994 | locus YLR370C, strain arc18, stronger effect = lower value 1.01 | locus YLR371W, strain rom2, stronger effect = lower value 0.982 | locus YLR384C, strain iki3, stronger effect = lower value 1 | locus YLR418C, strain cdc73, stronger effect = lower value 0.953 | locus YML016C, strain PPZ1, stronger effect = lower value 1.02 | locus YML032C, strain rad52, stronger effect = lower value 1 | locus YML120C, strain ndi1, stronger effect = lower value 1.01 | locus YML124C, strain tub3, stronger effect = lower value 0.996 | locus YMR058W, strain fet3, stronger effect = lower value 0.97 | locus YMR078C, strain ctf18, stronger effect = lower value 0.989 | locus YMR125W, strain sto1, stronger effect = lower value 1.02 | locus YMR129W, stronger effect = lower value 1 | locus YMR205C, strain PFK2, stronger effect = lower value 1.02 | locus YMR223W, strain ubp8, stronger effect = lower value 0.985 | locus YMR231W, strain pep5, stronger effect = lower value 1 | locus YMR263W, strain SAP30, stronger effect = lower value 1 | locus YMR307W, strain GAS1, stronger effect = lower value 0.983 | locus YNL067W, strain RPL9B, stronger effect = lower value 0.989 | locus YNL071W, strain lat1, stronger effect = lower value 1.01 | locus YNL183C, strain NPR1, stronger effect = lower value 0.921 | locus YNL209W, strain ssb2, stronger effect = lower value 1 | locus YNL233W, strain BNI4, stronger effect = lower value 1.01 | locus YNL248C, strain rpa49, stronger effect = lower value 1.03 | locus YNL250W, strain rad50, stronger effect = lower value 1.01 | locus YNL271C, strain bni1, stronger effect = lower value 0.99 | locus YNL298W, strain CLA4, stronger effect = lower value 0.994 | locus YNL307C, strain MCK1, stronger effect = lower value 0.984 | locus YNL322C, strain KRE1 (second series), stronger effect = lower value 1 | locus YNL322C, strain KRE1, stronger effect = lower value 1.01 | locus YNR049C, strain mso1, stronger effect = lower value 1.01 | locus YNR052C, strain pop2, stronger effect = lower value 0.983 | locus YOL006C, strain TOP1, stronger effect = lower value 1.01 | locus YOL012C, strain htz1 0.571 | locus YOL147C, strain pex11, stronger effect = lower value 0.997 | locus YOR001W, strain rrp6, stronger effect = lower value 1.03 | locus YOR061W, strain CKA2, stronger effect = lower value 1.02 | locus YOR069W, strain VPS5, stronger effect = lower value 1.01 | locus YOR070C, strain gyp1, stronger effect = lower value 1 | locus YOR080W, strain dia2, stronger effect = lower value 1 | locus YOR083W, strain WHI5, stronger effect = lower value 0.942 | locus YOR106W, strain vam3, stronger effect = lower value 0.913 | locus YOR136W, strain idh2, stronger effect = lower value 0.993 | locus YOR144C, strain elg1, stronger effect = lower value 0.983 | locus YOR184W, strain ser1, stronger effect = lower value 0.992 | locus YOR231W, strain MKK1, stronger effect = lower value 0.98 | locus YOR265W, strain rbl2, stronger effect = lower value 0.989 | locus YOR270C, strain vph1, stronger effect = lower value 1.06 | locus YOR290C, strain snf2, stronger effect = lower value 1 | locus YOR316C, strain cot1, stronger effect = lower value 0.998 | locus YPL051W, strain arl3, stronger effect = lower value 1 | locus YPL055C, strain LGE1, stronger effect = lower value 0.99 | locus YPL078C, strain atp4, stronger effect = lower value 0.986 | locus YPL106C, strain sse1, stronger effect = lower value 0.983 | locus YPL240C, strain hsp82, stronger effect = lower value 1 | locus YPL256C, strain CLN2, stronger effect = lower value 1 | locus YPR119W, strain clb2, stronger effect = lower value 0.994 | locus YPR141C, strain kar3, stronger effect = lower value 0.993 | locus YPR163C, strain tif3, stronger effect = lower value 1 | locus YPR167C, strain met16, stronger effect = lower value 0.993 | strain wtn01, stronger effect = lower value 0.979

Reference: PubChem BioAssay AID1159580 (chemical genetic matrix, 2015)
